Experimental data taken from PubChem BioAssay AID1159580 (chemical genetic matrix, 2015).
Where “and” joins values, the source holds several entries; their conditions need not be identical. Equal values may be shown once. About 2,000 (36%) of roughly 5,500 compounds were called active. Not shown: some 18% with an inconclusive outcome. No stated cut-off is given here; in the data, active means normalized growth mostly below about 0.91 (no sharp cut-off); inconclusive means no clear call, values can overlap the other calls; inactive means mostly above about 0.92. Some of the results follow.

Experiment: chemical genetic growth profiling, strain panel (AID 1159580);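 further: tested at 20 µM; growth read once vehicle control cultures reached saturation at 30 °C; 1 = growth at the plate median or of vehicle wells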
Conditions: S. cerevisiae deletion strains, growth OD

Measured: normalized growth

NS(=O)(=O)c1cc2c(cc1Cl)NC(C(Cl)Cl)NS2(=O)=O (configuration not stated)
inactive: locus YAL021C, strain ccr4, stronger effect = lower value 0.977 | locus YAL026C, strain drs2, stronger effect = lower value 0.968 | locus YAL030W, strain snc1, stronger effect = lower value 0.978 | locus YBL061C, strain skt5, stronger effect = lower value 0.985 | locus YBR009C, strain hhf1, stronger effect = lower value 0.919 | locus YBR021W, strain FUR4, stronger effect = lower value 1.01 | locus YBR023C, strain chs3, stronger effect = lower value 0.978 | locus YBR171W, strain sec66, stronger effect = lower value 0.972 | locus YBR229C, strain ROT2, stronger effect = lower value 1.01 | locus YBR231C, strain swc5, stronger effect = lower value 0.979 | locus YBR279W, strain paf1, stronger effect = lower value 0.984 | locus YCL011C, strain gbp2, stronger effect = lower value 0.96 | locus YCL016C, strain dcc1, stronger effect = lower value 0.967 | locus YCL029C, strain bik1, stronger effect = lower value 1.02 | locus YCL069W, strain vba3, stronger effect = lower value 0.988 | locus YCR088W, strain abp1, stronger effect = lower value 0.96 | locus YDL005C, strain med2, stronger effect = lower value 0.974 | locus YDL035C, strain GPR1, stronger effect = lower value 0.991 | locus YDL040C, strain nat1, stronger effect = lower value 0.986 | locus YDL074C, strain BRE1, stronger effect = lower value 1.01 | locus YDL101C, strain DUN1, stronger effect = lower value 1 | locus YDL134C, strain PPH21, stronger effect = lower value 1.02 | locus YDL185W, strain tfp1, stronger effect = lower value 1.02 | locus YDL192W, strain arf1, stronger effect = lower value 1.02 | locus YDR001C, strain nth1, stronger effect = lower value 0.957 | locus YDR069C, strain doa4, stronger effect = lower value 0.989 | locus YDR101C, strain arx1, stronger effect = lower value 1.01 | locus YDR137W, strain rgp1, stronger effect = lower value 0.97 | locus YDR150W, strain NUM1, stronger effect = lower value 1.01 | locus YDR159W, strain sac3, stronger effect = lower value 0.918 | locus YDR162C, strain NBP2, stronger effect = lower value 1.01 | locus YDR195W, strain ref2 0.992 | locus YDR297W, strain sur2, stronger effect = lower value 0.984 | locus YDR318W, strain mcm21, stronger effect = lower value 1.02 | locus YDR334W, strain swr1, stronger effect = lower value 0.979 | locus YDR335W, strain msn5, stronger effect = lower value 0.963 | locus YDR388W, stronger effect = lower value 1.02 | locus YDR392W, strain spt3, stronger effect = lower value 0.917 | locus YDR502C, strain sam2, stronger effect = lower value 1.01 | locus YEL003W, strain gim4, stronger effect = lower value 0.976 | locus YEL037C, strain rad23, stronger effect = lower value 0.98 | locus YEL061C, strain CIN8 (second series), stronger effect = lower value 0.971 | locus YEL061C, strain CIN8, stronger effect = lower value 1.01 | locus YER015W, strain faa2, stronger effect = lower value 0.977 | locus YER016W, strain bim1, stronger effect = lower value 0.926 | locus YER110C, stronger effect = lower value 1.02 | locus YER111C, strain swi4, stronger effect = lower value 0.982 | locus YER155C, strain BEM2 (second series), stronger effect = lower value 1.03 | locus YER155C, strain BEM2, stronger effect = lower value 1.01 | locus YER167W, strain BCK2, stronger effect = lower value 1.01 | locus YFR010W, strain ubp6, stronger effect = lower value 0.984 | locus YGL078C, strain dbp3, stronger effect = lower value 1.01 | locus YGL086W, strain mad1, stronger effect = lower value 1.01 | locus YGL167C, strain pmr1, stronger effect = lower value 0.963 | locus YGL173C, strain kem1, stronger effect = lower value 0.998 | locus YGL227W, strain vid30, stronger effect = lower value 0.98 | locus YGL240W, strain doc1, stronger effect = lower value 0.99 | locus YGL248W, strain PDE1, stronger effect = lower value 0.997 | locus YGL253W, strain hxk2, stronger effect = lower value 0.976 | locus YGR135W, strain pre9, stronger effect = lower value 1.01 | locus YGR252W, strain gcn5, stronger effect = lower value 0.991 | locus YHR013C, strain ard1, stronger effect = lower value 0.914 | locus YHR027C, strain rpn1, stronger effect = lower value 0.975 | locus YHR030C, strain SLT2, stronger effect = lower value 1.01 and 0.993 | locus YHR079C, strain IRE1 (second series), stronger effect = lower value 1.01 | locus YHR079C, strain IRE1, stronger effect = lower value 0.989 | locus YHR094C, strain hxt1, stronger effect = lower value 1.01 | locus YHR129C, strain ARP1, stronger effect = lower value 0.993 | locus YHR142W, strain chs7, stronger effect = lower value 0.981 | locus YHR200W, strain rpn10, stronger effect = lower value 1.01 | locus YIL066C, strain RNR3, stronger effect = lower value 1.02 | locus YIL073C, strain SPO22, stronger effect = lower value 1.06 | locus YIL125W, strain kgd1, stronger effect = lower value 1.01 | locus YIR030C, strain dcg1, stronger effect = lower value 1.02 | locus YJL092W, strain hpr5, stronger effect = lower value 0.987 | locus YJL095W, strain BCK1 (second series), stronger effect = lower value 0.973 | locus YJL095W, strain BCK1, stronger effect = lower value 0.991 and 0.983 | locus YJL115W, strain asf1, stronger effect = lower value 0.963 | locus YJL129C, strain trk1, stronger effect = lower value 0.968 | locus YJL134W, strain LCB3, stronger effect = lower value 1.01 | locus YJL154C, strain vps35, stronger effect = lower value 0.978 | locus YJL164C, strain tpk1, stronger effect = lower value 0.94 | locus YJL166W, strain qcr8, stronger effect = lower value 0.993 | locus YJL168C, strain set2, stronger effect = lower value 1.01 | locus YJL187C, strain SWE1 (second series), stronger effect = lower value 1.01 | locus YJR043C, strain POL32, stronger effect = lower value 1 | locus YJR066W, strain TOR1, stronger effect = lower value 0.931
